Test results from publication PMC5540273 (PLoS ONE, 2017).
Several values for one entry are separate records, joined by “and”; a condition that tells them apart may be missing. Equal values may be shown once. Read-outs that look alike come from different tables or passages of the source.

Experiments:
MERTK = conditions: concentration: 1 μM, replicates: in singlicate; n = 1
MET = conditions: concentration: 1 μM, replicates: in singlicate; n = 1
MINK = system: T1, MINK; conditions: concentration: 1 μM, replicates: in singlicate, n = 1
T1 construct: gene MINK1

MKK7 = conditions: concentration: 1 μM, replicates: in singlicate, n = 1
MKNK1 = conditions: concentration: 1 μM, replicates: in singlicate; n = 1
MKNK2 = conditions: concentration: 1 μM, replicates: in singlicate, n = 1
MLCK = system: T2, MLCK; conditions: concentration: 1 μM, replicates: in singlicate; n = 1
T2 construct: gene MYLK3

MLK1 = system: T3, MLK1; conditions: concentration: 1 μM, replicates: in singlicate; n = 1
T3 construct: gene MAP3K9

MLK2 = conditions: concentration: 1 μM, replicates: in singlicate, n = 1
MLK3 = conditions: concentration: 1 μM, replicates: in singlicate, n = 1
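Also: KINOMEscan kinase panel screen.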

Structure (SMILES)	%Inh (MERTK) [%]	%Inh (MET) [%]	%Inh (MINK) [%]	%Inh (MKK7) [%]	%Inh (MKNK1) [%]	%Inh (MKNK2) [%]	%Inh (MLCK) [%]	%Inh (MLK1) [%]	%Inh (MLK2) [%]	%Inh (MLK3) [%]	%Inh (MINK; 1 µM)	%Inh (MKK7; 1 µM)	%Inh (MKNK2; 1 µM)	%Inh (MLK2; 1 µM)	%Inh (MLK3; 1 µM)
CCCc1ccc(S(=O)(=O)NC2CCN(c3ccnc(Nc4ccc(OC)cc4)n3)C2)cc1 (stereo not shown) [GSK1379737]	16	0	0	0	0	6	11	0	0	4	–	–	–	–	–
Clc1cccc(-c2nc(Nc3ccncc3)c3ccccc3n2)c1 [GW873004]	7	33	16	0	18	0	0	2	16	0	–	–	–	–	–
CCC(CC)(CC)n1cnc2c(N)ncnc21 [SKF-97620]	40	0	15	0	0	10	0	0	3	1	–	–	–	–	–
N#Cc1ccc(Oc2ccc(Nc3ncnc4cc[nH]c34)cc2Cl)cc1	0	11	31	0	0	20	8	0	0	0	–	–	–	–	–
Nc1nccc2scc(-c3ccc4c(c3)CCN4C(=O)Cc3cc(F)ccc3F)c12 [GSK2587663]	0	0	18	0	0	4	4	0	0	15	–	–	–	–	–
Nc1nc(-c2ccccn2)c(-c2ccnc3ccccc23)s1 [GW548057]	2	0	56	14	1	0	0	0	0	0	–	–	–	–	–
CSc1ccc(NC2=C(c3ccccc3Cl)C(=O)NC2=O)cc1 [SB-342411]	0	0	2	39	100	0	0	9	0	4	–	–	–	–	–
Cl.O=S(=O)(c1cccc(F)c1)c1ccc(Nc2ncnc3cc(Br)sc23)cc1Cl [GSK306886]	37	0	0	0	11	11	0	0	0	2	–	–	–	–	–
Cl.Cn1ccc(-c2cccc(Nc3ccnc4cc(-c5nccs5)ccc34)c2)n1 [GW525701]	23	0	54	0	7	1	14	0	0	0	–	–	–	–	–
FC(F)(F)c1ccc(-c2cc(-c3c[nH]nc3-c3ccccn3)ccn2)cc1 [GW599550]	0	14	75	0	7	0	7	10	0	21	–	–	–	–	–
Clc1cc(Nc2ncnc3cc[nH]c23)ccc1OCc1ccccn1	0	4	33	5	35	22	0	0	2	0	–	–	–	–	–
CSc1nn2c(=O)cc(N3CCOCC3)nc2n1Cc1cccc(Cl)c1Cl [GSK2347225]	40	0	21	0	20	2	13	0	4	11	–	–	–	–	–
Cc1ccc(O)cc1Nc1cc(C(F)(F)F)nc2ccc(-c3ccncc3)cc12 [GW630823]	21	6	0	0	0	0	12	4	2	0	–	–	–	–	–
CC(=O)Nc1n[nH]c2ncc(-c3ccccc3)cc12 [SB-548492]	37	4	30	2	0	62	0	8	6	3	–	–	–	–	–
COc1ccc(-c2oc3ncnc(N)c3c2-c2ccc(OC)cc2)cc1 [SB-589132]	29	0	0	0	25	41	23	0	0	0	–	–	–	–	–
Cc1cc(N2CCC(NS(=O)(=O)c3ccc(F)cc3)CC2)nc(Nc2cccc(C#N)c2)n1.O=C(O)C(F)(F)F [GSK1653537]	39	0	0	0	7	3	0	12	0	15	–	–	–	–	–

Structure (SMILES)	%Inh (MERTK) [%]	%Inh (MET) [%]	%Inh (MINK) [%]	%Inh (MKK7) [%]	%Inh (MKNK1) [%]	%Inh (MKNK2) [%]	%Inh (MLCK) [%]	%Inh (MLK1) [%]	%Inh (MLK2) [%]	%Inh (MLK3) [%]	%Inh (MINK; 1 µM)	%Inh (MKK7; 1 µM)	%Inh (MKNK2; 1 µM)	%Inh (MLK2; 1 µM)	%Inh (MLK3; 1 µM)
O=c1cc(N2CCOCC2)nc2n(Cc3cccc(Cl)c3)ccn12 [GSK2296823]	15	0	0	12	0	15	0	0	19	0	–	–	–	–	–
CCc1nc(-c2cccc(C)c2)c(-c2ccnc(NC(=O)c3ccccc3)c2)s1	3	2	61	0	0	8	0	0	16	0	–	–	–	–	–
Cc1ccc(C)c(NC(=O)NCCNc2ccnc(Nc3ccc(F)cc3)n2)c1 [GSK1379878]	2	0	0	0	0	0	0	0	0	4	–	–	–	–	–
CCc1nc(-c2cccc(N(C)S(=O)(=O)c3ccccc3)c2)c(-c2ccnc(Nc3ccc(N4CCN(C(C)=O)CC4)nc3)n2)s1 [GSK1645895]	11	0	18	0	0	6	0	0	0	0	–	–	–	–	–
CC(C)(C)c1ccc(-n2cnc3c(N)ncnc32)cc1 [SKF-97263]	41	0	14	6	0	29	4	2	61	0	–	–	–	–	–
COc1ccc(-c2nc3n(c2-c2ccncc2)CCC3)cc1 [SKF-104493]	0	0	–	–	0	–	0	0	–	–	5% and 19%	14% and 19%	19% and 0%	0% and 4%	9% and 24%
CN1c2ccc(-c3ccc(C(=O)NCCO)cc3)cc2-c2[nH]ncc2S1(=O)=O	0	2	46	0	0	0	0	29	27	18	–	–	–	–	–
Oc1ccc2ncnc(Nc3ccc(OCc4ccccc4)cc3)c2c1 [GI262866]	34	5	0	0	0	15	0	0	24	0	–	–	–	–	–
C[C@H]1CC[C@@H](C(=O)Nc2ccccc2)CN1c1cc(-c2ccc3c(N)n[nH]c3c2)nc(N)n1 [GSK2283293]	11	100	17	0	0	3	0	0	0	0	–	–	–	–	–
Nc1nc(-c2cccnc2)c(-c2ccnc3ccccc23)s1 [GW684083]	0	0	51	0	1	0	30	0	0	7	–	–	–	–	–
FC(F)(F)c1cc(Nc2nccc(-c3c(-c4ccc(Cl)cc4)nn4ncccc34)n2)ccc1Cl [GW829351]	11	0	0	0	0	0	10	0	4	0	–	–	–	–	–
Fc1ccc(-c2ncn(CCCNCc3ccccc3)c2-c2ccncc2)cc1	35	0	3	10	28	0	0	4	0	0	–	–	–	–	–
CC(C)(C)OC(=O)NC1CCCN(c2cc(-c3ccc4c(N)n[nH]c4c3)nc(N)n2)C1 (stereo not shown) [GSK2286096]	18	0	11	0	12	10	0	0	0	0	–	–	–	–	–
CS(=O)(=O)CCNCc1ccc(-c2ccc3ncnc(Nc4ccc(OCc5ccccc5)c(Cl)c4)c3c2)o1.Cl [GW574783]	5	0	0	71	26	0	0	0	31	10	–	–	–	–	–
OCCOCCn1ccc2ncnc(Nc3ccc(Oc4cccc(Cl)c4)c(Cl)c3)c21	0	0	0	0	0	3	0	0	37	22	–	–	–	–	–
